Compound activity (PubChem BioAssay)
This excerpt belongs to a sample that is enriched for hits.
CD40 NFkB inh – CD40 pathway inhibition in BL2 cells. AID 1053188. inhibition, % at 10 µM. 83,000 tested, 0.94% active. BL2 NF-kB luciferase reporter, CD40L-induced, 4 h;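 active means mean inhibition of at least 50% with a set share of replicates also reaching that level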;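 further: 0% = neutral control wells and 100% = IKK inhibitor VII at 50 µM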
Numbers without * were called inactive; ! = not active in a repeat; [ ] = another dose, or the depositor's remark.

SMILES	CD40 NFkB inh
COc1ccc(NC(=O)N(C)C[C@H]2OCc3cn(nn3)CCCC(=O)N([C@H](C)CO)C[C@H]2C)c(OC)c1	-3[25 µM]
COc1ccc2c3c(n(C)c2c1)[C@@H](CO)N(C)CC31CN(C(=O)C2CCC2)C1	-1[25 µM]
O=C(Nc1ccc2c(c1)OCCO2)c1cc2ccccc2o1	33
O=S(=O)(Nc1ccc(-c2nc3ccccc3o2)cc1)c1ccccc1	-35
COC(=O)CCCSc1nccn1-c1ccccc1	-8
COc1ccc2c3c([nH]c2c1)[C@H](CO)N(S(=O)(=O)c1ccccc1)CC31CCN(C)CC1	-9[25 µM]
CC(=O)Nc1ccc2c(c1)C(=O)N(C)C[C@@H](C)[C@H](CN(C)C)O2	-6
COc1ccc(OCC(=O)c2c(O)c3ccccc3oc2=O)cc1	-1
O=C(COC(=O)Cc1ccc(F)cc1)NC1CCCCCC1	14
Cc1cc(C(=O)CSc2nnc(N)s2)c(C)n1Cc1ccco1	-25
C/C(=N\OCC(=O)Nc1nc2ccccc2s1)c1ccccc1	13
N#C[C@H]1[C@@H](c2ccc(C#Cc3cccc(F)c3)cc2)[C@H](CO)N1C(=O)C1CCCC1	-6
Cn1cc(/C=N/Nc2ccccc2)c2ccccc21	-3
CC(=O)Nc1ccc2c(c1)CC(=O)N(C)C[C@H](C)[C@@H](CN(C)S(C)(=O)=O)O2	-4
C[C@@H]1CN([C@@H](C)CO)C(=O)c2ccccc2-c2ccccc2CO[C@@H]1CN(C)Cc1ccccc1C(F)(F)F	53*[25 µM]
CC(C)(C)OC(=O)COc1cc(OCC(=O)OC(C)(C)C)c2c(=O)cc(-c3ccccc3)oc2c1	57*!
Cc1ccc(C(OCC(O)CNCc2ccc(F)cc2)c2ccccc2)cc1 (centres undefined)	50*
Cc1cc(C(=O)COC(=O)c2cccn2C)c(C)n1Cc1ccco1	57*
CC(=O)N(C)C[C@@H]1Oc2ccc(NC(=O)NC(C)C)cc2CC(=O)N(C)C[C@H]1C	4
CC(C)Cc1ccc(CN2CCCC(NC(=O)CCN3CCCCC3=O)C2)cc1 (centres undefined)	3
O=C(Nc1ccc(-n2cnnn2)cc1)c1cn2ccccc2n1	-55
COc1ccc(NC(=O)Nc2ccc3c(c2)C(=O)N([C@@H](C)CO)C[C@@H](C)[C@H](CN(C)Cc2ccc(C(F)(F)F)cc2)OCCCC[C@@H](C)O3)cc1	7
CC(=O)Nc1cccc2c1O[C@H](CN(C)S(C)(=O)=O)[C@H](C)CN(C)C2=O	7
Cc1ccccc1N1CCN(S(=O)(=O)CC23CCC(C[C@@H]2NC(=O)[C@@H](N)CCS(C)(=O)=O)C3(C)C)CC1 (some centres undefined)	4[25 µM]
CC12CN3CC(C)(CN(C1)C3c1ccc3ccccc3c1O)C2=O (centres undefined)	7
SMILES	CD40 NFkB inh
CCS(=O)(=O)Nc1ccc(NC(C)=O)cc1	-9
COC(=O)CCCNc1ncccc1[N+](=O)[O-]	7
Cc1cnc(NC(=O)c2ccc(OCC3CCCO3)cc2)s1 (centres undefined)	80*
COc1ccc(C#Cc2ccc([C@@H]3[C@@H](CO)N4CCCCN(C)C[C@H]34)cc2)cc1	-54[25 µM]
O=C(Nc1nnc(C2CC2)s1)c1cc2ccccc2o1	-60
COCc1cn(CC[C@@H]2CC[C@@H](NC(=O)Nc3c(C)noc3C)[C@H](CO)O2)nn1	1[25 µM]
CCN(CC)c1ccc2nc3ccc(N)cc3[n+](-c3ccccc3)c2c1	88*
CC(=O)Nc1ccc2c(c1)C(=O)N(C)C[C@H](C)[C@H](CN(C)C(C)=O)O2	-6
O=C(c1cccc(F)c1)N1CC[C@@H]2[C@@H](CO)Nc3ccc(-c4ccc(F)cc4)cc3[C@@H]21	-7
CO[C@@H]1CN(C)C(=O)c2cc(NC(=O)C3CCC3)ccc2OC[C@H](C)N(Cc2nccs2)C[C@@H]1C	15
COc1ccccc1-c1cn(CC[C@@H]2CC[C@H](NC(=O)C3CCCC3)[C@@H](CO)O2)nn1	-2
Cc1ccccc1NC(=O)c1nc(S(C)(=O)=O)ncc1Cl	104*
OCCN1CCN(CCCN2c3ccccc3Sc3ccc(Cl)cc32)CC1	-78
Cc1[nH]c2ccccc2c1C(c1ccncc1)N1CCN(c2ccccn2)CC1 (centres undefined)	-3
Cc1ccnc(Sc2ccc([N+](=O)[O-])cn2)n1	-15
O=C(CC(F)(F)F)N1C[C@H]2[C@@H](c3ccccc31)[C@H](CO)N2C(=O)CN1CCOCC1	-11[25 µM]
Cc1nc2ccccc2c(=O)n1CCN1CCOCC1	-4
O=C1c2ccccc2-c2c1c1ccccc1c(=O)n2CCO	-182
O=C(Nc1ccccc1F)N[C@H]1C=C[C@H](CC(=O)N2CCCCC2)O[C@@H]1CO	-3
N#C[C@@H]1[C@@H](c2ccccc2-c2cccc(F)c2)[C@H](CO)N1C(=O)C1CCCCC1	10[25 µM]
CC(=O)Nc1ccc2c(c1)C(=O)N(C)C[C@H](C)[C@@H](CN(C)C(C)=O)O2	2
Cn1ncc(Br)c1C(=O)O	1
COc1ccccc1N(CC(=O)N(CC(C)C)CC(C)C)S(=O)(=O)c1cccs1	14
c1csc(C2=NNC(=NC3CCCCC3)SC2)c1	-44
Cc1ccccc1-c1ccc(C2[C@@H]3CN(C(=O)Nc4ccc(F)cc4)C[C@H]2N3)cc1 (some centres undefined)	37[25 µM]
SMILES	CD40 NFkB inh
COc1ccc2cc3c(N)nn(C(=O)Cc4c[nH]c5ccccc45)c3nc2c1	77*
O=C(NC[C@H]1[C@H](c2ccccc2)[C@H](CO)N1CC1CCCC1)c1ccncc1	-4[25 µM]
Cc1ccccc1-c1ccc(C2[C@@H]3CN(Cc4cccnc4)C[C@H]2N3)cc1 (some centres undefined)	-12
CC(=O)Nc1ccc2c(c1)Cc1cc(N3C(=O)C=CC3=O)ccc1-2	97*
C[C@H](CO)N1C[C@H](C)[C@@H](CN(C)Cc2ccccc2)OCc2ccccc2-c2c(n(C)c3ccccc23)C1=O	22
CO[C@H]1CC[C@H]2CCN(C)C(=O)[C@@H](C)N(C)C(=O)c3cccc(C#N)c3OC[C@@H]1O2	9[25 µM]
COc1cc2c3nnc(-c4ccccc4)c-3cn(Cc3ccc(F)cc3)c2cc1OC	55*
C[C@@H]1CN([C@H](C)CO)C(=O)c2ccccc2-c2ccccc2CO[C@H]1CN(C)C(=O)Nc1ccc(F)cc1	-1
COCCNC(=O)C[C@@H]1CC[C@@H]2[C@H](COC[C@H](O)CN2C(=O)c2cc(Cl)cc(Cl)c2)O1	-2[25 µM]
C[C@@H]1CCCCO[C@@H](CN(C)Cc2ccc(C(F)(F)F)cc2)[C@H](C)CN([C@H](C)CO)C(=O)c2cc(NC(=O)Nc3cccc4ccccc34)ccc2O1	29[25 µM]
CCOC(=O)N1CCN(Cc2ccc(O)c3ncccc23)CC1	65*
CSc1ccc2c(c1)N(CCC1CCCCN1C)c1ccccc1S2 (centres undefined)	74*
C[C@H]1CN(C)C(=O)c2cccc([N+](=O)[O-])c2O[C@@H]1CN(C)C(=O)OC(C)(C)C	-4
O=C(C[C@H]1C[C@H]2c3cc(NC(=O)c4cccnc4)ccc3O[C@H]2[C@@H](CO)O1)NC1CCCCC1	-2[25 µM]
O=C(COc1cccnc1[N+](=O)[O-])Nc1ncc(Cl)cc1Cl	-15
O=C(C[C@@H]1C[C@H]2c3cc(NS(=O)(=O)c4ccccc4)ccc3O[C@H]2[C@H](CO)O1)NCC(F)(F)F	-1[25 µM]
